Source: PubChem BioAssay
In the library only some 19% were active in any assay of this set; here they are far more common.
HT1080 IDH1KD tx: kills HT-1080 cells with IDH1 knockdown; HT-1080 IDH1 knockdown viability, ATP luminescence, 48 h; hit rate 2% among 360,000; Potency, µM (titrated, usually from 46.1 µM), for inactives: top-dose activity, negative = toxicity, hits mostly cytotoxic; AID 686971;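 further: potency means the concentration at half of the fitted maximal effect; 0% = DMSO wells and -100% = cell-free medium wells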
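% activity derives from luminescence (CellTiter-Glo), normalised to DMSO and no-cell wells. HT-1080-IDH1KD cells, 750/well, had 48 h compound exposure at 37 °C.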
IL1B secr inh: inhibitors of inflammasome signaling (IL-1 beta secretion). activity change, % at 57.5 µM. AID 743279. hit rate 4.7% among 360,000. THP-1 LPS/ATP IL-1B secretion, AlphaLISA, 16 h; stronger effect = lower value; in the data active means activity change below about -50%; inconclusive means mostly about -30% to -49%
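Secreted IL-1B measured by AlphaLISA bead assay after 16 h compound exposure of THP-1 cells; compounds (final up to 57.5 uM) added 1 h before LPS (250 ng/mL) and ATP (1.25 mM) stimulation; lower signal means less secretion.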
HT1080-NT tox: kills 2HG-producing HT-1080-NT fibrosarcoma cells. HT-1080-NT fibrosarcoma viability, CellTiter-Glo ATP luminescence, 48 h. Potency, µM (top dose mostly 46.1 µM), inactives show at the highest dose activity, negative = less viability, hits mostly cytotoxic. hit rate 1.6% among 360,000;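 further: NT is the 2HG producing partner of a matched IDH1 knockdown line; potency means the concentration at half of the fitted maximal effect; 0% = DMSO-treated cells and -100% = media-only wells without cells; nearly all actives have a fitted effect of over 55% in size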
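Viability of the 2HG-overproducing fibrosarcoma line after 48 hours of compound exposure at 37 degrees C was determined by luminescence with CellTiter-Glo, and concentration-effect curves were then fitted and categorized.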
TDP1 cell noCPT: qHTS for Inhibitors of human tyrosyl-DNA phosphodiesterase 1 (TDP1): qHTS in cells in absence of CPT | DT40 Tdp1-/- hTDP1 cells, no CPT, ATP luminescence, 48 h | Potency, µM (series often up to 46.2 µM), for the others: at the top dose activity change, negative = growth inhibition, hits mostly inhibitors | hit rate 15% among 420,000 | AID 686978, 2013; further: potency means the concentration at half of the fitted maximal effect; nearly all actives have a fitted effect of over 55% in size
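Growth of hTDP1-complemented DT40 Tdp1-knockout cells is measured by ATP luminescence after at least 48 hr compound exposure at 37 °C, with DMSO substituting for the 20 nM CPT used in the parallel screen.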
DT40 TDP1 CPT: DT40-hTDP1 cell growth loss with CPT; chicken DT40 Tdp1-/-;hTDP1 cells + 20 nM CPT, ATP luminescence, 48 h; Potency, µM (series often up to 46.2 µM), inactives show top-dose activity change, negative = growth inhibition, actives largely listed as inhibitors; hit rate 12% among 420,000; AID 686979; further: potency means the concentration at half of the fitted maximal effect; nearly all actives have a fitted effect of over 55% in size
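Cell growth measured by CellTiter-Glo luminescence after a minimum 48 h, 37 C compound exposure with 20 nM CPT in Tdp1-knockout DT40 cells stably expressing hTDP1, seeded 400/well; qHTS titration format.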
An asterisk follows results filed as active; i = inactive; ? = inconclusive; . = not tested or not shown. Unless noted, the call rests on the fitted dose curve; in most records, active means well fitted curve in the direction sought with a large enough effect; inconclusive means small, poorly fitted or top-dose-only effect, or another doubt; inactive means no such curve, though single readings can be large; an effect the other way counts as inactive or inconclusive. Unless noted, on the % scale 0 is the no-effect control and ±100 the full control effect.

SMILES	HT1080 IDH1KD tx	IL1B secr inh	HT1080-NT tox	TDP1 cell noCPT	DT40 TDP1 CPT
C/C(N)=C(/C#N)C(=O)COC(=O)c1cc(-c2ccc(Br)cc2)nc2ccccc12	?	?	?	9.2µM*	15µM*
CCOc1ccc(-c2c(C)nn3c(C)c(C(=O)NCc4ccc(Cl)cc4)cnc23)cc1OCC	.	.	.	1.6µM*	1.2µM*
COc1ccc(-c2noc(CCC(=O)Nc3cccc(C(=O)NC4CC4)c3)n2)cc1OC	-1%	-53*	-1%	?	?
CN1CCC(=O)N([C@H](CSc2ccc(Br)cc2)Cc2ccccc2)CC1	-3%	?	-11%	?	21µM*
COc1ccc(S(=O)(=O)N(C)C[C@H]2Oc3ccc(NC(=O)C4CC4)cc3C(=O)N([C@H](C)CO)C[C@@H]2C)cc1	14%	-3	13%	?	?
c1ccc(-c2nnc3sc(-c4ccncc4)nn23)cc1	-3%	-51*	-4%	-21%	-19%
CCOc1ccc(-c2nc(SCC(=O)Nc3ccc(C)c(C)c3)n3[nH]c(=O)cc3n2)cc1	.	.	.	-28%	-15%
O=C(NC1CCCCC1)N(C1=NCCCCC1)c1ccc(Br)cc1	1%	i	1%	-2%	-6%
CCOc1cc(C2C(C#N)=C(N)OC(C)=C2C(C)=O)c(Br)c(Br)c1OC(C)C (stereo not given)	15µM*	0	7.3µM*	4.6µM*	4.6µM*
CCC(C)N(CCNC(=O)c1ccc2c(c1)NC(=O)c1ccccc1S2)C1CCCCC1 (stereo not given)	?	-86*	?	2.9µM*	15µM*
O=C(C[C@H]1C/C=C\CC[C@H](Cc2ccc(F)cc2)C(=O)O[C@@H](c2ccccc2)CNC1=O)N[C@H](CO)Cc1ccccc1	-7%	-15	-17%	?	?
COc1cccc(C(=O)c2sc(NC(C)C)nc2N)c1	?	-107*	-24%	?	?
O=C(CCN1CCCCC1=O)NC1CCCc2c1cnn2-c1ccccc1F (stereo not given)	5%	0	4%	21%	-16%
Cc1ccc(NC(=S)NNC(=S)Nc2ccc(C)cc2C)cc1	-21%	-25	-30%	5.2µM*	3.7µM*
COc1ccc(-c2cc(CNC(=O)CCl)on2)cc1	?	-92*	?	?	?
COc1ccc(CCNC(=O)C(C(=O)c2ccccc2)n2cc(Cl)ccc2=O)cc1OC (stereo not given)	8%	9	9%	-21%	-12%
CCOc1ccc(NC(=O)CN(C)C(=O)Cc2c(C)nc3ccccc3c2C)cc1OCC	3%	i	2%	?	-23%
CC12CCC(=O)N1C(C(=O)Nc1ccc(Cl)c(S(=O)(=O)N3CCCCC3)c1)CS2 (stereo not given)	-1%	5	4%	?	?
Cc1ccc(NS(=O)(=O)c2cccc(C(=O)NCC(c3ccc(F)cc3)N3CCOCC3)c2)cc1 (stereo not given)	-27%	-51*	?	16µM*	29µM*
Cc1ccccc1N1CCN(C2CCCN(C(=O)CSc3ccccn3)C2)CC1 (stereo not given)	1%	8	4%	?	?
Oc1c(Br)cc(Br)cc1C=Nc1ccc2[nH]ncc2c1	-13%	-2	-7%	?	-28%
CCN(CC)S(=O)(=O)c1cc(NC(=O)C(=O)c2c(-c3ccccc3)cc3ccccn23)ccc1C	-19%	2	-3%	23µM*	21µM*
O=C(NNc1ccccc1[N+](=O)[O-])Nc1ccccc1	-2%	0	1%	?	15µM*
CCOC(=O)c1c(C)n(C)c2cc(-c3ccc(C)cc3)c(O)cc12	26%	9	16%	-14%	-9%
COc1ccc(COc2cc(-c3cccc(OC)c3)nc3ccc(NC(C)=O)cc23)cc1	-6%	1	-20%	-19%	-19%
COc1cccc(C(=O)c2sc(Nc3ccc(F)c(Cl)c3)nc2N)c1	.	.	.	-16%	2%
